# Shown are actives, neighbours in structure and some others; about 2.7% of the full set was active somewhere.
# ClpP mod: qHTS Assay for Activators of ClpP; ATP-dependent Clp protease proteolytic subunit (Bacillus subtilis (strain 168)), P80244; purified B. subtilis ClpP, FRET peptide cleavage, 20 min; Potency, µM (top dose mostly 57.5 µM), without a hit: at the top dose activity change, negative = active; hit rate 1.9% among 340,000; active = well fitted falling curve with a large enough effect; inconclusive = small, poorly fitted or top-dose-only effect; inactive = no such curve, though single readings can be large or run the other way; also: potency is read from the fitted curve at half-maximal effect; the source files actives as falling curves though it sought activators and does not explain the sign; nearly all actives have a fitted effect of over 65% in size
#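 Purified B. subtilis ClpP, 10 microg/mL final in Tris/HCl pH8 with KCl, BSA, glycerol and Tween-20, cleaved an Abz/nitrotyrosine-quenched decapeptide. Fluorescence (ex 320, em 430) was read at 0 and 20 min at room temperature. Delta was normalized to 5.8 microM ADEP and DMSO/no-enzyme controls.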
# gsp agonist: activates gsp, the McCune-Albright syndrome mutation | Potency, µM (series often up to 76.9 µM), for the others: at the top dose activation (cAMP increase), usual class: activators | hit rate 0.13% among 340,000 | gsp mutant cells, cAMP HTRF, 30 min | AID 624287; active = well fitted activation curve with a large enough effect; inconclusive = small, poorly fitted or top-dose-only effect, or another doubt; inactive = no such curve, though single readings can be large or run the other way; cell line not stated here;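 also: phosphodiesterase inhibitor Ro 20-1724 added with compounds to block cAMP breakdown; potency is read from the fitted curve at half-maximal effect; nearly all actives have a fitted effect of over 60% in size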
#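 Cells stably selected in G418 were plated at 2000/well, grown 16-24 hr, then given compounds in DMSO with the PDE inhibitor […] (300 uM solution added) for 30 min at 37C; cAMP was read by HTRF.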
# gsp antagonist: antagonizes gsp, the McCune-Albright syndrome mutation; Potency, µM (titrated, usually from 76.9 µM), for inactives: top-dose activity change, negative = inhibition, hits mostly inhibitors; hit rate 0.4% among 340,000; gsp-mutant cells, cAMP HTRF, 30 min; calls by dose curve; cell line not stated here;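 also: intracellular cAMP measured with PDE inhibitor Ro 20-1724 present during compound exposure; potency is read from the fitted curve at half-maximal effect; % is scaled to controls: 0 for no effect and ±100 for the full control effect; nearly all actives have a fitted effect of over 65% in size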
#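 HTRF cAMP read-out (cAMP-d2 plus anti-cAMP antibody-K in lysis buffer, 30 min RT). Before lysis, cells are exposed to compounds with […] for 30 min at 37C in DPBS containing Ca/Mg, BSA and Tween 20.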
# RXFP1 agonist: agonists of human relaxin receptor RXFP1; Q9HBX9; HEK293T-RXFP1 cAMP TR-FRET, 30 min; response scale: percent of porcine relaxin response, buffer zero; Potency, µM (doses to about 57.5 µM), for inactives: at the top dose activation, actives largely listed as activators; hit rate 0.3% among 370,000; AID 2676; active = well fitted activation curve with a large enough effect; inconclusive = small, poorly fitted or top-dose-only effect; also: potency is read from the fitted curve at half-maximal effect; % is scaled to controls: 0 for no effect and ±100 for the full control effect; nearly all actives have a fitted effect of over 60% in size
# Target sequence (Q9HBX9 whole entry, looked up): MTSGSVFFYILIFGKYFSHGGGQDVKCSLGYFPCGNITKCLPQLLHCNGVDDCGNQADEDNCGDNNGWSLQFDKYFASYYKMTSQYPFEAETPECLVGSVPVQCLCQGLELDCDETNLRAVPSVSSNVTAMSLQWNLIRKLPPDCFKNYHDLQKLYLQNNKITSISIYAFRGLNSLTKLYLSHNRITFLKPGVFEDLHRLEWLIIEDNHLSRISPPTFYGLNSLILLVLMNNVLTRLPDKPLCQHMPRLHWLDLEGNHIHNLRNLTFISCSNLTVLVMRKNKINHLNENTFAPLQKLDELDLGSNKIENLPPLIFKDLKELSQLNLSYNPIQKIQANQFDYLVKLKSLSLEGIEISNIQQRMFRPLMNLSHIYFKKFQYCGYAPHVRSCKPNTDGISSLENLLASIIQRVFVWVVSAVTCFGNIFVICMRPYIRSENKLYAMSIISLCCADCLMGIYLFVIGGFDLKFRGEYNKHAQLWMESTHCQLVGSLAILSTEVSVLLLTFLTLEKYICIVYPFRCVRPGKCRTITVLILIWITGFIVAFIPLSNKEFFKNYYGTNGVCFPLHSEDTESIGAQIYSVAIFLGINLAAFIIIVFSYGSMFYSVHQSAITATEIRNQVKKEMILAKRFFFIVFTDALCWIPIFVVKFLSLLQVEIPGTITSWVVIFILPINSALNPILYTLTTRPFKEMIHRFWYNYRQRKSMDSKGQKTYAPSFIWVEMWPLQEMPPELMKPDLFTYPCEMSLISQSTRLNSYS
#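 Agonist response is measured as cAMP accumulation in an RXFP1-transfected HEK293T line under PDE4 inhibition. Values are scaled between buffer-only and 29 nM porcine relaxin, and EC50s come from standard Hill equation fits.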
# RXFP1 antag: RXFP1 (human) relaxin receptor antagonism | Q9HBX9 | HEK293-RXFP1, relaxin-stimulated cAMP HTRF, 30 min; active compounds read low | activity change, negative = inhibition, % at 57.5 µM | hit rate 0.59% among 350,000;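 active = activity change of -60% or lower, but not beyond a set lower limit; inconclusive = change between -60% and -40%, or beyond the set limit; inactive = change above -40%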; also: % is scaled to controls: 0 for no effect and ±100 for the full control effect
# pAkt inh: blocks phosphorylation of Akt; Neuro2A IGF-stimulated pAkt S473 HTRF, 20 min; active compounds read low; activity change, % for hits at 50 µM; hit rate 0.32% among 360,000; AID 651550; in the data active = activity change below about -80%; inconclusive = mostly about -51% to -80%; also: % is scaled to controls: 0 for no effect and ±100 for the full control effect
#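 Neuro2A cells in DMEM with 0.5% FBS, overnight at 37 deg C, given compound at single 50 µM final, then IGF (6 nM final) for 20 min at 37 deg C. Lysed; phospho-Akt Ser473 by HTRF after 24 h, 665/615 ratio.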
# The depositor's hits bear a star; i = inactive; ? = inconclusive; . = no result shown; [ ] = dose if it differs, or a comment.
SMILES,ClpP mod,gsp agonist,gsp antagonist,RXFP1 agonist,RXFP1 antag,pAkt inh
C/C(=N\O)c1ccc2c3c([nH]c2c1)CCCC3,16µM*,?,-8%,1%,?,-90%*
O=C(O)c1ccccc1NCCc1ccccc1,.,.,.,.,-30,.
CCCN1C(=O)c2ccc(C(=O)Nc3nccs3)cc2C1=O,0%,-8%,-13%,1%,-5,-111%*
COc1ccc(N2CCN(C(=O)CSc3nnc(-c4cc5ccccc5cc4O)n3C)CC2)cc1,-7%,?,?,1%,-14,i
CC(C)c1ccc(NC(=O)Cn2c(=O)n(Cc3nc(-c4ccccc4)no3)c(=O)c3cc4c(cc32)OCO4)cc1,?,.,.,3%,-13,.
COc1ccc(CN2C(=NC(=O)C3CCCO3)SC3CS(=O)(=O)CC32)cc1OC (stereo not given),0%,-47%,17%,1%,11,i
CC(C)(C)NC(=O)COC(=O)c1ccc(S(=O)(=O)N2CCCCCC2)cc1,-2%,-15%,-17%,1%,-10,i
CCOC(=O)Oc1ccc(CCNC(=O)[C@H](CCSC)NC(C)=O)cc1OC(=O)OCC,.,.,.,.,-11,.
O=C(c1cccc(S(=O)(=O)N2CCc3ccccc3C2)c1)N1CCN(c2ccc(O)cc2)CC1,32µM*,3%,-16%,0%,-8,i
c1ccc2nc(-c3nc4ccccc4[nH]3)ccc2c1,32µM*,3%,-6%,0%,6,i
Cc1nn(-c2ccccn2)c2nc(-c3cccs3)cc(C(=O)NCc3ccco3)c12,13µM*,?,-3%,3%,6,i
Cc1cc2n(n1)C(c1ccc(N(C)C)cc1)Nc1ccccc1-2 (stereo not given),-27%,-2%,-30%,8%,-17,i
CCc1ccccc1NNC(=O)c1sccc1Cl,0%,.,.,.,.,.
O=C(COc1ccc(Cl)cc1)NCCc1csc(-c2cccc(F)c2)n1,4%,.,.,-2%,-9,.
O=S1(=O)CCO[C@H]2CCCC[C@@H]2N1Cc1ccccc1F,-1%,.,.,.,.,.
C/C(=N/NC(=O)c1ccc(C)nc1)c1ccc2c(c1)CCCC2,.,-1%[15.4 µM],12%,1%,-62*,i
O=C1Cc2cc(Cl)ccc2N1,.,.,.,.,15,.
COc1ccc(S(=O)(=O)N2CC(C(=O)O)Oc3ccc(CC(=O)O)cc32)cc1 (stereo not given),0%,10%,15%,2%,5,-123%*
CN(C)[C@@H]1C(=O)C(C(=O)NCN2CCCC2)=C(O)[C@@]2(O)C(=O)C3=C(O)c4c(O)cccc4[C@@](C)(O)C3C[C@@H]12 (stereo not given in full),.,.,.,.,12,.
Cc1ccc(Cl)cc1NC(=O)c1oc2ccc(S(=O)(=O)N3CCC4(CC3)OCCO4)cc2c1C,4%,.,.,?,1,.
CN(C)c1ccc(/C=C/c2ccc3ncccc3c2)cc1,4%,.,.,.,.,.
COc1cc2c(cc1OC)-c1nnc(-c3ccco3)n1C1(CCCC1)C2,32µM*,-13%,-8%,-3%,-16,i
Cc1[nH]c(=O)c(C#N)c2c1CSC(C)(C)C2,25µM*,-6%,6%,-2%,7,i
Cc1cccc(Nc2nc(-c3ccc(O)cc3O)cs2)n1,.,-13%,-5%,1%,-79*,i
COC(=O)C1=CN(Cc2cccs2)C=C(C(=O)OC)C1c1cccc(OC)c1OC,32µM*,-24%,3%,4%,6,i
SMILES,ClpP mod,gsp agonist,gsp antagonist,RXFP1 agonist,RXFP1 antag,pAkt inh
Nc1c(S(=O)(=O)c2ccccc2)c2nc3ccccc3nc2n1CCN1CCOCC1,4%,12%,-14%,-1%,-11,i
COc1ccc(-n2c(SCC(=O)NCc3ccccc3)nc3c([nH]c4ccccc43)c2=O)cc1,4%,.,.,3%,.,.
COc1ccccc1-c1noc(CSc2nnc(Cc3ccccc3)n2-c2ccc(C)c(C)c2)n1,0%,.,.,1%,-65*,.
Cc1ccccc1Cc1c(C)nc2c(C(=O)N3CCN(Cc4ccc5c(c4)OCO5)CC3)cnn2c1C,32µM*,13%,-9%,.,6,i
CCCCCc1ccc(C(=O)CCCC)c(=S)[nH]1,.,-27%,4%,2%,-64*,i
CC(=O)Nc1ccc(OCc2cn(CC(=O)c3ccc(O)cc3)nn2)cc1,1%,-26%,.,.,-6,i
O=C(Nc1c(Cl)cc(Cl)cc1-c1nc2ccccc2s1)c1ccc(Br)o1,25µM*,-1%,-5%,6%,8,i
CCCCn1c(N)c(N(CCOC)C(=O)COC(=O)COc2c(C)cc(C)cc2C)c(=O)[nH]c1=O,1%,-4%,12%,1%,2,i
O=C(c1ccc2c(c1)OCO2)N1CCC2(CC1)Oc1ccc(F)cc1C(=O)C21CC(c2cccnc2)=NO1 (stereo not given),-1%,.,35µM*,0%,.,i
COc1ccc(NS(=O)(=O)c2cccc(C(=O)NNC(=O)c3ccc(Br)o3)c2)cc1,.,3%[15.4 µM],0%,1%,0,i
COC(=O)C1=C(C)N=C2SC(C#N)=C(N)N2C1c1ccc(OC)cc1 (stereo not given),-2%,-39%,2%,5%,17,i
COc1ccc(CN2C(=O)C(CC(=O)NCc3cccs3)CC(C(=O)N3CCOCC3)=C2C)cc1 (stereo not given),-1%,?,.,.,-3,i
Cn1c(=O)c(Cc2ccccc2)c(O)c2ccccc21,25µM*,11%,13%,8%,20,i
COc1ccc(OCc2ccc(-c3nc(C#N)c(NCc4cccnc4)o3)o2)cc1,?,.,.,2%,-15,.
CCOC(=O)COc1c(OC)cc(Cl)cc1C1Nc2ccccc2C(=O)N1c1cccc(C)c1 (stereo not given),28µM*,2%,-18%,1%,3,i
O=C(CS)Nc1ccccc1,.,.,.,.,34,.
CCC1(CC)NC(=S)NC1=S,28µM*,-7%[15.4 µM],-11%,.,-8,i
Cc1ccc(C(=O)Nc2cccc(Oc3ccccc3)c2)o1,0%,25%,-9%,-2%,-72*,i
CC(Sc1nnc(-c2ccccc2)c(-c2ccccc2)n1)C(=O)NCC1CCCO1 (stereo not given),.,-27%,-10%,.,-16,i

# Screening results as filed in PubChem.
